Test results from PubChem BioAssay AID1780 (National Center for Advancing Translational Sciences (NCATS), 2009).
Active and inactive are the calls of the source. Calls come from the whole dose curve; as a rule, active = well fitted curve in the direction sought with a large enough effect; inactive = no such curve, though single readings can be large or run the other way.

The molecules below were run against Pyruvate kinase PKM (Homo sapiens) (UniProt P14618) (assay: Confirmation Concentration-Response Assay for Activators of Human Muscle isoform 1 Pyruvate Kinase). Conditions: purified hPK-M1, Kinase-Glo ATP luminescence, 1 h; series mostly up to 57.5 µM.
Excerpt: Confirmatory assay NIH Chemical Genomics Center [NCGC] Matthew G. Vander Heiden, M.D., Ph.D. [Harvard Medical School, 77 Avenue Louis Pasteur, Boston, MA 02115] NCGC Assay Overview: Human pyruvate kinase […] (hPK-M1) enzyme was supplied as a highly purified (>95% pure) preparation from Harvard Medical School and assayed for its ability to generate ATP from ADP using phosphoenolpyruvate (PEP) as a substrate. ATP generation was detected in a coupled reaction by luciferase-mediated luminescence, an ATP-dependent process. Pyruvate kinase substrates, PEP and ADP, were present in the assay at Km and approximately 10-fold below Km respectively. The enzyme was assayed at an intermediate level of activity to screen for both inhibitors and activators.
NCGC Assay Protocol Summary for M1-isoform: Three uL of substrate mix (at r.t.) in assay buffer (50 mM Imidazole pH7.2, 50 mM KCl, 7 mM MgCl2, 0.01% Tween 20, 0.05% BSA) was dispensed into white solid bottom 1,536 well microtiter plates so that the final concentrations of substrates in the assay were 0.1 mM ADP and 0.5 mM PEP. 23 nL of compound were delivered by a pin tool and 1 uL of enzyme mix (final concentration of 1 nM) in assay buffer (4 degree Celsius) was added. Plates were incubated at room temperature for 1 hour. Two uL of detection mix (Kinase-Glo, Promega; at 4 degree Celsius protected from light) was added and luminescence read by a ViewLux (Perkin Elmer) at 1 second exposure/plate. Data were normalized to the uninhibited (row 31). Additionally, a no enzyme and 5-fold enzyme control was dispensed in row 32, split equally between the two conditions.

Chain of Pyruvate kinase PKM (Homo sapiens) (P14618 whole entry, looked up, canonical isoform): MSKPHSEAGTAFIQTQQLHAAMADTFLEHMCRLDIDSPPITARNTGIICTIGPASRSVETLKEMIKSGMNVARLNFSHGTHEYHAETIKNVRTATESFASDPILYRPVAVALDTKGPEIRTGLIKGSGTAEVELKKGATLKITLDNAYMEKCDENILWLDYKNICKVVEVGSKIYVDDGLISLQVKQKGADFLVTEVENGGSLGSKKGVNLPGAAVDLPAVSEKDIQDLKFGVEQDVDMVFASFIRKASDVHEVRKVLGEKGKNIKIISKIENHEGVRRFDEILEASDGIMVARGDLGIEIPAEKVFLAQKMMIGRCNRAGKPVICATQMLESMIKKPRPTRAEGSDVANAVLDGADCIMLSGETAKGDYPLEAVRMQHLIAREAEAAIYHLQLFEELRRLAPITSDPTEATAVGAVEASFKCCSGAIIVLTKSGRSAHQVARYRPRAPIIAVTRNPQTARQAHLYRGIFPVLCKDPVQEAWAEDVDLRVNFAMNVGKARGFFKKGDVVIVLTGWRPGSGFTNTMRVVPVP

outcome, inactive:
COc1ccc(S(=O)(=O)N2CCN(S(=O)(=O)c3c(F)cccc3F)CC2)cc1
CCc1cc2c(s1)c1cnn(Cc3ccccc3F)c(=O)c1n2C
Cc1cc2c(s1)c1cnn(Cc3ccc(C(C)C)cc3)c(=O)c1n2C
C[C@@H]1CN(S(=O)(=O)c2ccc3c(c2)OCCO3)CCN1S(=O)(=O)c1c(F)cccc1F
Cc1cc2c(s1)c1cnn(Cc3ccc(F)cc3F)c(=O)c1n2C
Cc1cc2c(s1)c1cnn(Cc3ccccc3F)c(=O)c1n2C
Cc1cc2[nH]c3c(=O)n(Cc4ccccc4F)ncc3c2s1
Cc1cc2c(s1)c1cnn(Cc3ccc(F)c(F)c3F)c(=O)c1n2C
COc1ccc(S(=O)(=O)N2CCN(S(=O)(=O)c3ccc4c(c3)OCCO4)CC2)cc1
Cc1cc2c(s1)c1cnn(Cc3ccc(-c4ccccc4)cc3)c(=O)c1n2C
COc1ccc(S(=O)(=O)N2CCN(S(=O)(=O)c3ccc(OC)cc3)CC2)cc1
O=S(=O)(NCC1CN(S(=O)(=O)c2c(F)cccc2F)C1)c1ccc2c(c1)OCCO2
Cn1c2cc(C#N)sc2c2cnn(Cc3ccccc3F)c(=O)c21
COc1cc(F)c(S(=O)(=O)N2CCN(S(=O)(=O)c3ccc4c(c3)OCCO4)CC2)c(F)c1
O=S(=O)(NCCCNS(=O)(=O)c1c(F)cccc1F)c1ccc2c(c1)OCCO2
O=S(=O)(NC1CCN(S(=O)(=O)c2ccc3c(c2)OCCO3)C1)c1c(F)cccc1F (centres undefined)
N#Cc1ccc(S(=O)(=O)N2CCN(S(=O)(=O)c3ccc4c(c3)OCCO4)CC2)cc1
Cc1cc2c(s1)c1cnn(Cc3ccccc3)c(=O)c1n2C
O=S(=O)(c1ccc2c(c1)OCCO2)N1CCN(S(=O)(=O)c2ccc(F)cc2F)CC1
